# Reference: the antibiotic and cytotoxicity screens of Wong et al. (2023)
# Out of some 39,000 compounds screened, about 3,300 (8.5%) were called active. This is one part of a sample in which actives are shown more often than they occur.
# Test system: HepG2
# Assay: cytotoxicity call (relative viability < 0.9)
# Details: 10 µM
row,Structure (SMILES),cytotoxicity call
1,CC(C)(C)NCC(O)COc1cccc2c1CC(O)C(O)C2 (stereo not given),inactive
2,NC[C@@H]1CC(=O)N(Cc2ccccc2)C1,inactive
3,C[C@@H]1CN([C@H](C)CO)C(=O)c2cccc(NS(=O)(=O)c3ccc(Cl)cc3)c2O[C@H]1CN(C)C(=O)Nc1ccc(C(F)(F)F)cc1,inactive
4,CC(C)NC(=O)N(C)C[C@@H]1OCCCC[C@@H](C)Oc2ccc(NC(=O)C3CCCCC3)cc2C(=O)N([C@H](C)CO)C[C@@H]1C,inactive
5,C[C@H]1CN([C@@H](C)CO)C(=O)c2cccc(NC(=O)Nc3ccc(C(F)(F)F)cc3)c2O[C@H]1CN(C)C(=O)Nc1cccc2ccccc12,inactive
6,C[C@H](CO)N1C[C@H](C)[C@H](CN(C)Cc2ccc(C(F)(F)F)cc2)Oc2ccc(NC(=O)Cc3cn(C)c4ccccc34)cc2C1=O,inactive
7,CC(=O)N[C@@H]1[C@@H](O)[C@H](O)[C@H](CO)O[C@@H]1O,inactive
8,O=c1oc2c(O)c(O)cc3c(=O)oc4c(O)c(O)cc1c4c23,active
9,O=C([C@@H]1N[C@@H]2c3ccc(-c4ccc(F)cc4)c(=O)n3C[C@@H]2[C@H]1CO)N1CCOCC1,inactive
10,C[C@@H]1CN([C@H](C)CO)C(=O)c2cc(C3=CCCCC3)cnc2O[C@@H]1CN(C)C(=O)CN1CCOCC1,inactive
11,C[C@@H]1CCCCO[C@H](CN(C)CC2CCCCC2)[C@H](C)CN([C@@H](C)CO)C(=O)c2cc(NC(=O)Nc3ccccc3)ccc2O1,active
12,O=C(NCC(F)(F)F)[C@H]1[C@H](CO)[C@H]2Cn3c(cccc3=O)[C@H]2N1C(=O)C1CCC1,inactive
13,CC(C)NC(=O)N(C)C[C@H]1OCc2cn(nn2)CCCC(=O)N([C@@H](C)CO)C[C@H]1C,inactive
14,C[C@@H]1CCCCO[C@H](CN(C)S(=O)(=O)c2cccs2)[C@@H](C)CN([C@@H](C)CO)C(=O)c2cc(NC(=O)c3ccccc3)ccc2O1,inactive
15,Cc1ccc(S(=O)(=O)Nc2ccc3c(c2)C(=O)N([C@@H](C)CO)C[C@@H](C)[C@H](CN(C)C(=O)Nc2cccc4ccccc24)OCCCC[C@H](C)O3)cc1,inactive
16,C[C@H]1CN([C@@H](C)CO)C(=O)Cc2cc(NS(=O)(=O)c3ccccc3)ccc2O[C@@H]1CN(C)Cc1ccc(-c2ccccc2)cc1,inactive
17,C[C@H](CO)N1C[C@H](C)[C@H](CN(C)C(=O)Nc2ccccc2)Oc2ccc(NS(C)(=O)=O)cc2CC1=O,inactive
18,CCOC(=O)[C@H]1C/C=C/C[C@H](C(=O)OCC)C(=O)O[C@H]2[C@@H](OC)O[C@H](CO)[C@@H](OC(=O)Nc3ccc4c(c3)OCO4)[C@@H]2OC1=O,active
19,COc1ccc(S(=O)(=O)N(C)C[C@H]2OCCCC[C@H](C)Oc3ccc(NC(=O)Nc4c(C)noc4C)cc3C(=O)N([C@H](C)CO)C[C@@H]2C)cc1,inactive
20,C[C@@H]1CN([C@H](C)CO)C(=O)Cc2cc(N(C)C)ccc2O[C@H]1CN(C)S(=O)(=O)c1ccc(Cl)cc1,inactive
21,C[C@]12C(=O)N(CCCCCO)[C@@H]3C(=O)N(c4ccc(Cl)cc4)CC=C[C@]31O[C@@H]1/C=C\CCCOC(=O)[C@H]12,inactive
22,COC(=O)CCC(C)C1CCC2C3CCC4CC(O)CCC4(C)C3CC(O)C12C (stereo not given),inactive

row,Structure (SMILES),cytotoxicity call
1,O=C(C[C@H]1CC[C@H]2[C@@H](COC[C@@H](O)CN2S(=O)(=O)c2ccc(Cl)cc2)O1)N[C@@H]1CCN(Cc2ccccc2)C1,active
2,C[C@@H]1CN([C@H](C)CO)C(=O)c2cc(NC(=O)Nc3cccc4ccccc34)ccc2O[C@@H](C)CCCCO[C@H]1CN(C)C(=O)NC1CCCCC1,active
3,COc1ccc(CN(C)C[C@H]2Oc3c(NS(=O)(=O)c4c(C)noc4C)cccc3C(=O)N([C@H](C)CO)C[C@H]2C)cc1,inactive
4,C[C@@H]1CN([C@H](C)CO)C(=O)c2cc(NC(=O)Nc3ccccc3)ccc2O[C@@H](C)CCCCO[C@@H]1CN(C)CC1CCCCC1,inactive
5,COc1ccc(S(=O)(=O)Nc2ccc3c(c2)CC(=O)N([C@H](C)CO)C[C@H](C)[C@H](CN(C)Cc2ccc(-c4ccccc4)cc2)O3)cc1,active
6,O=C(NC(Cc1cc(=O)[nH]c2ccccc12)C(=O)O)c1ccc(Cl)cc1 (stereo not given),active
7,CC(C)NC(=O)N(C)C[C@@H]1Oc2ccc(NC(=O)Nc3ccc4c(c3)OCO4)cc2CC(=O)N([C@H](C)CO)C[C@H]1C,inactive
8,Cc1ccc2c(c1)c1nc3ccccc3nc1n2Cc1ccccc1,inactive
9,C[C@@H]1CN([C@@H](C)CO)C(=O)c2cccc(NC(=O)C3CCOCC3)c2O[C@@H]1CN(C)S(=O)(=O)c1ccccc1,inactive
10,CC(C)NC(=O)N(C)C[C@H]1Oc2cc(C#Cc3cccc(F)c3)ccc2S(=O)(=O)N([C@H](C)CO)C[C@H]1C,inactive
11,CC1CCC2(OC1)OC1CC3C4CCC5CC(O)CCC5(C)C4CC(=O)C3(C)C1C2C (stereo not given),inactive
12,CO[C@H]1/C=C\C=C(/C)C(=O)NC2=CC(=O)C=C(C2=O)[C@H](OC)[C@@H](C)C[C@H](OC)[C@H](O)[C@@H](C)/C=C(\C)[C@@H]1OC(N)=O,inactive
13,Cc1ccc(S(=O)(=O)Nc2ccc3c(c2)C(=O)N([C@@H](C)CO)C[C@@H](C)[C@@H](CN(C)C(=O)Nc2ccc(F)cc2)OCCCC[C@@H](C)O3)cc1,inactive
14,C[C@H](CO)N1C[C@H](C)[C@H](CN(C)Cc2ccc(Cl)c(Cl)c2)Oc2ccc(NC(=O)Nc3ccc4c(c3)OCO4)cc2CC1=O,active
15,COc1cccc(S(=O)(=O)N(C)C[C@@H]2Oc3cc(C4=CCCC4)ccc3S(=O)(=O)N([C@H](C)CO)C[C@@H]2C)c1,inactive
16,C[C@H]1CN([C@@H](C)CO)C(=O)Cc2cc(NC(=O)CCN3CCOCC3)ccc2O[C@H]1CN(C)Cc1ccc2c(c1)OCO2,inactive
17,Cc1ccc(S(=O)(=O)Nc2ccc3c(c2)CC(=O)N([C@H](C)CO)C[C@H](C)[C@@H](CN(C)C(=O)NC(C)C)O3)cc1,inactive
18,CCCC[C@@H](C)/C=C(C)/C=C(\C)C(=O)NC1=C[C@@](O)(/C=C/C=C/C=C/C(=O)NC2C(=O)CCC2=O)[C@@H]2O[C@@H]2C1=O,active
19,C[C@H](CO)N1C[C@H](C)[C@H](CN(C)S(=O)(=O)c2ccc(C#N)cc2)Oc2ncc(C#CC(C)(C)O)cc2C1=O,inactive
20,C[C@H](CO)N1C[C@H](C)[C@H](CN(C)C(=O)Nc2ccc3c(c2)OCO3)Oc2ccc(NC(=O)Nc3ccc(C(F)(F)F)cc3)cc2CC1=O,inactive
21,NC(=O)c1cccc(Br)n1,inactive
22,Cn1nccc1NC(=O)/C=C/C(=O)O,inactive

row,Structure (SMILES),cytotoxicity call
1,COC(=O)CC1C2(C)CC34OC5(C)OC6(C7C(=C(O)C(C)C)C(=O)OC(c8ccoc8)C7(C)C(OC(C)=O)C(OC(C)=O)C6(O5)C13C)C(OC(C)=O)C4(O)C2OC(=O)C(C)C (stereo not given),inactive
2,C[C@H]1CN([C@@H](C)CO)C(=O)Cc2cc(NC(=O)Cc3cn(C)c4ccccc34)ccc2O[C@@H]1CN(C)Cc1ccc(-c2ccccc2)cc1,inactive
3,Cc1noc(C)c1S(=O)(=O)Nc1ccc2c(c1)CC(=O)N([C@H](C)CO)C[C@H](C)[C@@H](CN(C)Cc1ccc(-c3ccccc3)cc1)O2,active
4,C[C@H]1CCCCO[C@H](CN(C)Cc2ccc(C(F)(F)F)cc2)[C@@H](C)CN([C@@H](C)CO)C(=O)c2cc(NS(=O)(=O)c3ccc(Cl)cc3)ccc2O1,inactive
5,C[C@H]1CCCCO[C@@H](CN(C)C(=O)Nc2ccc(C(F)(F)F)cc2)[C@@H](C)CN([C@@H](C)CO)C(=O)c2cc(NC(=O)CCC(F)(F)F)ccc2O1,inactive
6,C[C@@H]1CCCCO[C@@H](CN(C)S(=O)(=O)c2cccs2)[C@@H](C)CN([C@H](C)CO)C(=O)c2cc(NC(=O)Nc3ccc(F)cc3)ccc2O1,inactive
7,C[C@@H]1CN([C@@H](C)CO)C(=O)c2cc(NC(=O)CCCN(C)C)ccc2O[C@@H](C)CCCCO[C@@H]1CN(C)S(C)(=O)=O,inactive
8,C[C@@H]1CN([C@H](C)CO)C(=O)c2cc(NS(=O)(=O)c3ccc(F)cc3)ccc2O[C@@H](C)CCCCO[C@H]1CN(C)Cc1ccc(Cl)c(Cl)c1,inactive
9,Cc1ccc(S(=O)(=O)N(C)C[C@@H]2OCCCC[C@@H](C)Oc3ccc(NC(=O)NC4CCCCC4)cc3C(=O)N([C@H](C)CO)C[C@@H]2C)cc1,inactive
10,C[C@H]1CCCCO[C@H](CN(C)C)[C@@H](C)CN([C@@H](C)CO)C(=O)c2cc(NC(=O)Nc3ccc(C(F)(F)F)cc3)ccc2O1,inactive
11,CC(C)C[C@H]1NC(=O)[C@@H](CCCN)NC(=O)[C@H](C(C)C)NC(=O)[C@H]2CCCN2C(=O)[C@@H](Cc2ccccc2)NC(=O)[C@@H](CC(C)C)NC(=O)[C@@H](CCCN)NC(=O)[C@H](C(C)C)NC(=O)[C@H]2CCCN2C(=O)[C@@H](Cc2ccccc2)NC1=O,active
12,C[C@H]1CN([C@@H](C)CO)C(=O)c2cc(NC(=O)CCCCCC(=O)Nc3ccccc3N)ccc2O[C@@H]1CN(C)CC1CCCCC1,inactive
13,COCCNCCn1cnc2c1c(=O)[nH]c(=O)n2C,inactive
14,O=C(NO)c1cccc(C(=O)N/N=C/c2cc(I)cc(I)c2O)c1,inactive
15,Cc1ccc(S(=O)(=O)N(C)C[C@@H]2OCCCC[C@H](C)Oc3ccc(NC(=O)CCC(F)(F)F)cc3C(=O)N([C@H](C)CO)C[C@@H]2C)cc1,inactive
16,CCN1C(C)(C)CC(Oc2ccc(C(=O)Nc3ccc(NC(=O)Nc4cc(C(C)(C)C)on4)cc3)nc2)CC1(C)C,active
17,O/N=C/c1ccccc1C(F)(F)F,active
18,CON=C(C(=O)NC1C(=O)N2C(C(=O)O)=C(CSC(=O)c3ccco3)CSC12)c1csc(N)n1.Cl (stereo not given),inactive
19,C[C@@H]1CN([C@@H](C)CO)S(=O)(=O)c2ccc(-c3ccc(F)cc3)cc2O[C@H]1CN(C)S(C)(=O)=O,inactive
20,C[C@@H]1CN([C@@H](C)CO)C(=O)c2cc(NC(=O)c3ccncc3)ccc2O[C@@H]1CN(C)Cc1ccc(Oc2ccccc2)cc1,inactive
21,C[C@H](CO)N1C[C@H](C)[C@H](CN(C)CC2CCCCC2)OCCCC[C@H](C)Oc2ccc(NC(=O)CCCN(C)C)cc2C1=O,inactive
